PubChem BioAssay (Tox21)
Values joined by “and” are separate entries in the source; they are usually repeats but may differ in a detail not shown here. Equal values may be shown once. Unmarked numbers belong to inactive results. Entries that show only a call come without a potency. Active and inactive are the calls of the source. Unless noted, calls follow the shape of the dose curve; as a rule, active = well fitted curve in the direction sought with a large enough effect in the repeat runs; inconclusive = weak or mixed curves; inactive = no such curve, though single readings can be large; an effect the other way counts as inactive or inconclusive.

Key:
[1] = qHTS assay for small molecules that induce genotoxicity in human embryonic kidney cells expressing luciferase-tagged ATAD5 (AID 651632); also: nearly all actives have a fitted effect of over 15% in size
Summary of the method: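 ATAD5-luc HEK293T, 2,000 cells/well; cpd or DMSO pin-transferred; 16 hr, 37C/5% CO2; Amplite 30 min RT; luminescence.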

[2] = qHTS assay for small molecule disruptors of the mitochondrial membrane potential (AID 720635); also: potency is read from the fitted curve at half-maximal effect
Summary of the method: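 HepG2 cells (2,000/well) attached overnight at 37C, then took compound for 1 hr at 37C, 5% CO2. Mito-MPS dye was added for 30 min; fluorescence was read at 490/535 nm (monomers) and 540/590 nm (aggregates).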

[3] = qHTS assay to test for compound auto fluorescence at 535 nm (green) in HEK293 cells (AID 720680)
[4] = qHTS assay to test for compound auto fluorescence at 460 nm (blue) in HepG2 cell free culture (AID 720685)
Summary of the method: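 Compound (23 nL) or DMSO pinned into cell-free MEM with 10% FBS; blue fluorescence read at 405/460 nm excitation/emission, expressed as auto-fluorescence equivalency to triamterene.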

[5] = qHTS assay for identifying genotoxic compounds that show differential cytotoxicity against isogenic chicken DT40 cell lines with known DNA damage response pathways - wild type cell line (AID 743012); also: nearly all actives have a fitted effect of over 60% in size; also: potency is read from the fitted curve at half-maximal effect
Summary of the method: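 Wild type DT40, 300 cells/well, ~0.5 h settle at 37 C/5% CO2; compounds in DMSO added by pintool; 40 h at 37 C/5% CO2; CellTiter-Glo, 30 min RT; luminescence.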

[6] = qHTS assay for identifying genotoxic compounds that show differential cytotoxicity against isogenic chicken DT40 cell lines with known DNA damage response pathways - Rev3 mutant cell line (AID 743014); also: nearly all actives have a fitted effect of over 55% in size
[7] = qHTS assay for identifying genotoxic compounds that show differential cytotoxicity against isogenic chicken DT40 cell lines with known DNA damage response pathways - Rad54/Ku70 mutant cell line (AID 743015); also: nearly all actives have a fitted effect of over 60% in size; also: potency is read from the fitted curve at half-maximal effect
[8] = qHTS assay to identify small molecule antagonists of the androgen receptor (AR) signaling pathway - cell viability counter screen (AID 743033; also: nearly all actives have a fitted effect of over 45% in size)
[9] = qHTS assay to identify small molecule antagonists of the thyroid receptor (TR) signaling pathway (AID 743065); also: nearly all actives have a fitted effect of over 55% in size; also: potency is read from the fitted curve at half-maximal effect
Summary of the method: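 GH3.TRE-Luc rat pituitary cells carrying two TR response elements driving luciferase were plated for 4 h, given compound plus 1 nM T3 (final), and incubated 23.5 h at 37 C. ONE-Glo luminescence measured reporter inhibition; CellTiter-Fluor fluorescence tracked cytotoxicity.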

[10] = test system: thyroid hormone receptor (rat, GH3 cells); test: qHTS assay to identify small molecule agonists of the thyroid receptor (TR) signaling pathway (AID 743066; calls by dose curve)
[11] = qHTS assay to identify small molecule antagonists of the estrogen receptor alpha (ER-alpha) signaling pathway - cell viability counter screen (AID 743074; calls by dose curve;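 also: HEK293 cells carrying ER-alpha-UAS-bla reporter stimulated with 17beta-estradiol; nearly all actives have a fitted effect of over 45% in size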; also: potency is read from the fitted curve at half-maximal effect)
[12] = target: Peroxisome proliferator-activated receptor gamma (Homo sapiens) (UniProt P37231); test: qHTS assay to identify small molecule agonists of the peroxisome proliferator-activated receptor gamma (PPARg) signaling pathway (AID 743094; active = well fitted activation curve with a large enough effect in the signal ratio in the repeat runs, not every such curve was filed as active; inconclusive = weak or mixed curves, or effect the other way; inactive = no such curve, though single readings can be large or run the other way; the % refers to the signal ratio)
Summary of the method: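 Beta-lactamase FRET fluorescence was the read-out after a 1 h room-temperature substrate step, following 17 h compound treatment at 37C of HEK293H cells expressing a UAS-driven bla reporter responsive to PPARg.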

[13] = target: Nuclear receptor subfamily 1 group I member 2 (Rattus norvegicus) (UniProt Q9R1A7); test: Rat pregnane X receptor (rPXR) activation by small molecules, qHTS assay (AID 1346983); details: rPXR luciferase reporter cells, One-Glo luminescence, 24 h; max activation: active compounds read high; also: nearly all actives have a fitted effect of over 20% in size
Summary of the method: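 Cell-based rPXR luciferase reporter assay, 2,000 cells per well, rested 5hr at 37 C before compound addition in DMSO, then 24 hr at 37 C. One-Glo reagent was added and luminescence read after 30 min at room temperature.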

[14] = target: Nuclear receptor subfamily 1 group I member 2 (Homo sapiens) (UniProt O75469); test: CYP3A4 induction through human pregnane X receptor (PXR) by small molecules, qHTS assay (AID 1346984); also: nearly all actives have a fitted effect of over 40% in size
Summary of the method: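 Luminescence readout: luciferase signal after One-Glo (30 min, room temperature), following 3 h at 37C with 3uM final Luciferin-IPA P450 substrate. Cells were DPX-2 (HepG2, PXR/CYP3A4-luc co-transfected) dosed for 24 h.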

[15] = target: Nuclear receptor subfamily 1 group I member 2 (Homo sapiens) (UniProt O75469); test: Human pregnane X receptor (PXR) activation by small molecules, qHTS assay (AID 1346985); also: nearly all actives have a fitted effect of over 40% in size; also: potency is read from the fitted curve at half-maximal effect
Summary of the method: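 DPX-2 cells (HepG2 co-transfected with a PXR response element and a CYP3A4-promoter luciferase construct) were seeded at 2,000 per well, rested 5 hr at 37C, then exposed to DMSO-dissolved compounds for 24 hr. Activation was read as luciferase luminescence.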

[16] = qHTS assay for small molecules that induce genotoxicity in human embryonic kidney cells expressing luciferase-tagged ATAD5 - cell viability (AID 651634; calls by dose curve; also: nearly all actives have a fitted effect of over 25% in size)
Summary of the method: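 Fluorescence from CellTiter-Fluor, reporting protease activity within live cells, served as the viability read-out. HEK293T cells carrying luciferase-tagged ATAD5 had been treated with compound for 15.5 hr at 37C.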

[17] = qHTS assay to identify small molecule antagonists of the thyroid receptor (TR) signaling pathway - cell viability counter screen (AID 743064); also: nearly all actives have a fitted effect of over 50% in size; also: potency is read from the fitted curve at half-maximal effect
Summary of the method: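 Same-well viability check: GH3.TRE-Luc cells stimulated with 1 nM T3 alongside test compound for 23.5 h, followed by CellTiter-Fluor fluorescence.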

[18] = target: Estrogen receptor (Homo sapiens) (UniProt P03372); test: qHTS assay to identify small molecule antagonists of the estrogen receptor alpha (ER-alpha) signaling pathway (AID 743069; active = well fitted curve in the direction sought with a large enough effect in the signal ratio in the repeat runs, not every such curve was filed as active; inconclusive = weak or mixed curves, or effect the other way; inactive = no such curve, though single readings can be large or run the other way; the % refers to the signal ratio)
Summary of the method: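 Estradiol-stimulated ER-alpha-UAS-bla HEK293 cells, 18 hr compound exposure at 37C. LiveBLAzer B/G substrate, 2 hr RT, fluorescence read.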

[19] = target: Estrogen receptor (Homo sapiens) (UniProt P03372); test: qHTS assay to identify small molecule agonists of the estrogen receptor alpha (ER-alpha) signaling pathway (AID 743075; calls by dose curve;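 also: HEK293 GripTite cells with ER-alpha and UAS-driven beta-lactamase reporter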; also: potency is read from the fitted curve at half-maximal effect)
[20] = target: Estrogen receptor (Homo sapiens) (UniProt P03372); test: qHTS assay to identify small molecule agonists of the estrogen receptor alpha (ER-alpha) signaling pathway using the BG1 cell line (AID 743079); also: nearly all actives have a fitted effect of over 20% in size; also: potency is read from the fitted curve at half-maximal effect

Chain of Estrogen receptor (Homo sapiens) (P03372 whole entry, looked up): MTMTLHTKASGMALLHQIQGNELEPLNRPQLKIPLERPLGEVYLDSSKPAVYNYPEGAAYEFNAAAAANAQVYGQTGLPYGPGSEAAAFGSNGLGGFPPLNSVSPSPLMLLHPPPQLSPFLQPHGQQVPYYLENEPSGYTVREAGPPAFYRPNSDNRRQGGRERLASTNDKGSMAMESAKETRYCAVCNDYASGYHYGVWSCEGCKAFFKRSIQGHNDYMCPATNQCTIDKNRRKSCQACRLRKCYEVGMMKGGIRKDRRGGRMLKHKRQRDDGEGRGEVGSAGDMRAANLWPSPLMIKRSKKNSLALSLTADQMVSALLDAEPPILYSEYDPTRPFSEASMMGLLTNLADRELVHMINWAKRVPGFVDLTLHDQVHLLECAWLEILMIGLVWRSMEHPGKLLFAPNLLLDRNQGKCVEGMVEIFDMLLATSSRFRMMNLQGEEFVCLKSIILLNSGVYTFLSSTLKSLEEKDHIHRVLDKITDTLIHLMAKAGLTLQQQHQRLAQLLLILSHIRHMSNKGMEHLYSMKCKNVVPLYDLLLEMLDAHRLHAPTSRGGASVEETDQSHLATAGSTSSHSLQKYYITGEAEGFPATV
Chain of Nuclear receptor subfamily 1 group I member 2 (Rattus norvegicus) (Q9R1A7 whole entry, looked up): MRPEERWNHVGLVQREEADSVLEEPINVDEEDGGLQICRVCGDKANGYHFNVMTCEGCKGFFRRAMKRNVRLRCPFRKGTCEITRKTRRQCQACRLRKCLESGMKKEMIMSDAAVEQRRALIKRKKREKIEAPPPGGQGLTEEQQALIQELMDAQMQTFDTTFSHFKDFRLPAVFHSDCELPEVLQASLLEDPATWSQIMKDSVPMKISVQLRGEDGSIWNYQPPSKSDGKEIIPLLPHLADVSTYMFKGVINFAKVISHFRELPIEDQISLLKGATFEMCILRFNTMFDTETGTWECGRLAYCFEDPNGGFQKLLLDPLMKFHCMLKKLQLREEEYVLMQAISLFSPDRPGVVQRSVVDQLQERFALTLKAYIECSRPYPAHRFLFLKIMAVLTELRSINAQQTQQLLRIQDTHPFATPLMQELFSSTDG
Chain of Peroxisome proliferator-activated receptor gamma (Homo sapiens) (P37231 whole entry, looked up): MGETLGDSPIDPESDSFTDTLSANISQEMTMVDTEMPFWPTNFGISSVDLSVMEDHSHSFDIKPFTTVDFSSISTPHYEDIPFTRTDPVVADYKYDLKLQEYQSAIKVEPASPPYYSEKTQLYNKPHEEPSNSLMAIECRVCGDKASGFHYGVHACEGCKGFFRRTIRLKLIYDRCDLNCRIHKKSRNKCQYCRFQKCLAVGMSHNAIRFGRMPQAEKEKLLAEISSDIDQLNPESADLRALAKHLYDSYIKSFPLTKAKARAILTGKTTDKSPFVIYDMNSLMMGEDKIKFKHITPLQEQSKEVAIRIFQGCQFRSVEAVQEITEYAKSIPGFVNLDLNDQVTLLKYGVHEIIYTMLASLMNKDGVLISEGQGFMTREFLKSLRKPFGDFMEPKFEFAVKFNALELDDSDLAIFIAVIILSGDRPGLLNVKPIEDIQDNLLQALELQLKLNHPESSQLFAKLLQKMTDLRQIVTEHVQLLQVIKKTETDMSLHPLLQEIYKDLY

| Compound | Potency [1] | Potency [2] | Potency [3] | Potency [4] | Potency [5] | Potency [6] | Potency [7] | Potency [8] | Potency [9] | Potency [10] | Potency [11] | Potency [12] | max activation [13] | Potency [14] | Potency [15] | Potency [16] | Potency [17] | Potency [18] | Potency [19] | Potency [20] |
| --- | --- | --- | --- | --- | --- | --- | --- | --- | --- | --- | --- | --- | --- | --- | --- | --- | --- | --- | --- | --- |
| C[C@@H](CO)NC(=O)[C@@H]1C=C2c3cccc4[nH]cc(c34)C[C@H]2N(C)C1 | inactive | 9.44 µM (active) | inactive | inactive | inactive | inactive | inactive | inactive | inactive | inactive | inactive | inactive | -0.825% | inactive | inactive | – | – | – | – | – |
| CC1(C)S[C@@H]2[C@H](N)C(=O)N2[C@H]1C(=O)O | inactive | inactive | inactive | inactive | inactive | inactive | inactive | inactive | inactive | inactive | inactive | inactive | -2.48% | inactive | inactive | inactive | inactive | inactive | inactive | inactive |
| CC(=O)O[C@H]1CC[C@H]2[C@@H]3CCC4=CC(=O)CCC4=C3C=C[C@]12C | inactive | inactive | – | – | 23.7 µM (active) | – | – | inactive | inactive | inactive | – | inactive | – | inactive | inactive | – | inactive | – | 2.68 µM [inconclusive] (active) | 0.531 µM (active) |
| CC1(C)[C@H](C=C(Cl)Cl)[C@H]1C(=O)OCc1c(F)c(F)cc(F)c1F | – | 22.1 µM (active) | – | inactive | inactive | – | inactive | inactive | inactive | inactive | inactive | – | 4.71% | inactive | inactive | inactive | – | inactive | inactive | inactive |
| COC(COC(N)=O)C1=C(N2CC2)C(=O)C(C)=C(N2CC2)C1=O (stereo not given) | – | inactive | – | inactive | 0.0042 µM (active) | – | 0.0047 µM (active) | inactive | 0.168 µM (active) | – | 13.4 µM (active) | – | – | inactive | inactive | inactive | 0.841 µM (active) | – | inactive | – |
| O=C(OCCN1CCCCC1)C(O)(c1ccccc1)c1ccccc1 | – | – | inactive | inactive | – | inactive | inactive | inactive | inactive | inactive | inactive | inactive | -1.73% | inactive | inactive | inactive | inactive | inactive | inactive | inactive |
| CNC1(c2ccccc2Cl)CCCCC1=O (stereo not given) | inactive | – | inactive | inactive | inactive | inactive | inactive | inactive | inactive | inactive | inactive | inactive | -2.7% and 3.43% | – | – | – | inactive | inactive | inactive | inactive |
| CN1c2ccccc2C(NCCCCCCC(=O)O)c2ccc(Cl)cc2S1(=O)=O (stereo not given) | inactive | – | – | inactive | – | – | – | inactive | inactive | inactive | inactive | inactive | -2.51% | – | 7.94 µM (active) | inactive | – | inactive | inactive | inactive |
